# Hits are enriched below; roughly 7.3% of the tested compounds scored in any of these assays.
# FLuc inh-1 – inhibitors of firefly (Photinus pyralis) luciferase. actives 2.5% (n = 76,000). P08659. purified P. pyralis luciferase, luminescence, biochemical. Potency, µM (titrated, usually from 115 µM), usual class: inhibitors; also: potency is read from the fitted curve at half-maximal effect; % is scaled to controls: 0 for no effect and ±100 for the full control effect; nearly all actives have a fitted effect of over 65% in size
# Target sequence (P08659 whole entry, looked up): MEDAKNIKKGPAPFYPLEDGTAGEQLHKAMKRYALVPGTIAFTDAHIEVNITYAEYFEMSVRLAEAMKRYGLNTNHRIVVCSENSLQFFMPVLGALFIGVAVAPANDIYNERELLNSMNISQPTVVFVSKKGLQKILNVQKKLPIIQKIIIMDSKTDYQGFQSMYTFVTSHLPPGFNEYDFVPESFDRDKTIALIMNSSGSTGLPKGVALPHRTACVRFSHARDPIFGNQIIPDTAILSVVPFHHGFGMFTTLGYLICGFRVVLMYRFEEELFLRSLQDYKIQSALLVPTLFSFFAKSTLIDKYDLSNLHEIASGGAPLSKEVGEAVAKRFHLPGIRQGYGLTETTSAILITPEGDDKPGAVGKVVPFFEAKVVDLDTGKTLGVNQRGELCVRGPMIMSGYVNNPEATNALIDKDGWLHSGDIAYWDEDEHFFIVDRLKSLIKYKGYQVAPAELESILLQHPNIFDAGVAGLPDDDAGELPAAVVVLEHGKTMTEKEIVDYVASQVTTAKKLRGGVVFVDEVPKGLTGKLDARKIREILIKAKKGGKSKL
#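 Luminescence read by CCD imaging after purified firefly luciferase (10nM final) was added to substrate buffer holding 10uM D-luciferin and 10uM ATP, pH 7.5, pre-dosed with compound.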
# SNCA viab count – counter-screen for SNCA expression inhibitors: cell viability; HEK-293-SNCA-luc viability, GF-AFC fluorescence, 24 h; Potency, µM (top dose mostly 57.1 µM), inactives show at the highest dose activity change, negative = cytotoxicity, most hits filed as cytotoxic; actives 0.12% (n = 150,000); AID 1671193;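 also: potency is read from the fitted curve at half-maximal effect; 0% = DMSO-treated cells and -100% = medium-only wells without cells; nearly all actives have a fitted effect of over 30% in size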
#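 HEK-293-SNCA-luc cells (1500/well) plated 24 h, then exposed 24 h to a dilution series; GF-AFC added 30 min at 37C, fluorescence 405/540 nm; normalised to medium-only and DMSO wells, Hill fit.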
# IP6K1 inhibitor – IP6K1 kinase inhibition. actives 0.81% (n = 140,000). Q92551. IP6K1 kinase, ADP-Glo luminescence, 2 h; active compounds read low. activity change, % (series mostly up to about 58 µM). AID 1645851; in the data active = activity change below about -25%; also: % is scaled to controls: 0 for no effect and ±100 for the full control effect
#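 ADP-Glo luminescence measures ADP made by human IP6K1 during a 2 h RT reaction with ATP/IP6 (mix at 1.3 mM/130 uM); top library doses 57.5 and 19.1 uM final.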
# 3T3 cytotox – NIH 3T3 cell cytotoxicity | NIH 3T3 viability, CellTiter-Glo ATP luminescence, 48-72 h | Potency, µM (titrated, usually from 96.7 µM), for the others: at the highest dose activity change, negative = cytotoxicity, hits mostly inhibitors | actives 4.3% (n = 94,000); also: potency is read from the fitted curve at half-maximal effect; % is scaled to controls: 0 for no effect and ±100 for the full control effect; nearly all actives have a fitted effect of over 55% in size
#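 NIH 3T3 cells at 400 cells/well received 23 nL of compound by pintool and were incubated 48 or 72 h at 37 °C. Viability was read as ATP-coupled CellTiter-Glo luminescence.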
# SNCA expr inh – inhibitors of alpha-synuclein (SNCA) gene expression; Potency, µM (doses to about 57.2 µM), inactives show top-dose activity change, negative = inhibition, most hits filed as inhibitors; HEK-293 SNCA-luciferase knock-in, luminescence, 24 h; actives 0.17% (n = 140,000);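 also: potency is read from the fitted curve at half-maximal effect; plate controls were DMSO cells for no effect and cell-free wells for full effect; nearly all actives have a fitted effect of over 45% in size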
# HEK cytotox – kills HEK 293 cells | AID 1345083 | HEK 293 viability, ATP luminescence (CellTiter-Glo), 48-72 h | Potency, µM (top dose mostly 115 µM), for inactives: at the highest dose activity change, negative = cytotoxicity, hits mostly inhibitors | actives 6.6% (n = 94,000); also: potency is read from the fitted curve at half-maximal effect; % is scaled to controls: 0 for no effect and ±100 for the full control effect; nearly all actives have a fitted effect of over 60% in size
#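 Luminescence from cellular ATP, measured with CellTiter-Glo, indicates HEK 293 viability. Cells plated at 250 cells/well are treated with compound for 48 or 72 hr at 37 degree Celsius before reagent addition.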
# FLuc SDR no ATP – binders stabilizing firefly luciferase, without ATP; shares compounds with FLuc inh-1; Potency, µM (top dose mostly 32.7 µM), for the others: at the top dose activation (signal gain), actives largely listed as activators; AID 1963318; Purified FLuc-C-HiBiT, Nano-Glo HiBiT luminescence, no ATP; actives 7.8% (n = 1,300); also: potency is read from the fitted curve at half-maximal effect; nearly all actives have a fitted effect of over 55% in size
# FLuc SDR ATP – binders stabilizing firefly luciferase, plus ATP; shares compounds with FLuc inh-1; purified FLuc-C-HiBiT + ATP, HiBiT complementation luminescence; Potency, µM (doses to about 32.7 µM), inactives show at the top dose activation (gain of signal), usual class: activators; actives 8.7% (n = 1,300); AID 1963319;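 also: signal reports ligand binding via conformational change of the enzyme rather than luciferase catalysis; potency is read from the fitted curve at half-maximal effect; % of control where 0% means no effect; nearly all actives have a fitted effect of over 55% in size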
# FLuc inh-2 – inhibitors of firefly luciferase enzymatic activity; shares compounds with FLuc inh-1; purified FLuc-C-HiBiT enzyme, luciferin luminescence; Potency, µM (doses to about 32.7 µM), for inactives: top-dose activity change, negative = inhibition, most hits filed as inhibitors; actives 42% (n = 1,300); AID 1963320; also: potency is read from the fitted curve at half-maximal effect; % is scaled to controls: 0 for no effect and ±100 for the full control effect; nearly all actives have a fitted effect of over 70% in size
# Active calls of the source: *; i = inactive; ? = inconclusive; . = no result shown; [ ] = another dose, or the depositor's remark. Unless noted, calls follow the shape of the dose curve; as a rule, active = well fitted curve in the direction sought with a large enough effect; inconclusive = small, poorly fitted or top-dose-only effect, or another doubt; inactive = no such curve, though single readings can be large; an effect the other way counts as inactive or inconclusive.
SMILES,FLuc inh-1,SNCA viab count,IP6K1 inhibitor,3T3 cytotox,SNCA expr inh,HEK cytotox,FLuc SDR no ATP,FLuc SDR ATP,FLuc inh-2
Clc1ccc(-c2nc(-c3ccccn3)no2)cc1Cl,.,.,.,.,.,.,?,?,5.56µM*
COc1ccc(C(=O)N2C[C@@H](CO)[C@H](c3ccncc3)C2)c(OC)c1,i,4.7%,-6.0,-6.5%,-14.2%,4.8%,.,.,.
COCc1cc(=O)n(CC(=O)Nc2ccc(C)cc2Cl)c(N2CCOCC2)n1,i,-19.8%,25.8,-26.1%,-12.5%,-11.5%,.,.,.
CC(=O)N1CCC[C@@H]1C(=O)N1CCCC(c2nc3ccncc3[nH]2)C1 (some centres undefined),.,6.9%,-1.7,4.2%,-0.1%,-0.1%,.,.,.
O=C(NC1CCN(CCn2nc3n(c2=O)CCCC3)C1)c1ccncc1 (centres undefined),.,.,-10.8,i,.,i,.,.,.
COc1ccc(NC(=O)N[C@@H]2C=C[C@@H](c3c(C)nn(-c4ccc(C(C)C)cc4)c3C)C2)cc1,7.94µM*,-18.3%,-3.5,?,17.9%,?,13.9%,13.0%,-11.4%
CC1(c2noc(-c3cccnc3)n2)CCN(C(=O)CCC(=O)N2CC(=O)Nc3ccccc32)CC1,i,-1.4%,-0.8,i,-6.1%,?,.,.,.
CCOc1ccc(-c2cc3c(=O)n(CCNC(=O)c4ccncc4)ccn3n2)cc1,6.31µM*,-2.1%,-1.8,-6.1%,10.3%,?,?,?,3.51µM*
O=C(O)COc1ccc(-c2nccc3c2C(=O)N(Cc2c[nH]c4ccccc24)CC(COc2ccccc2)O3)cc1 (centres undefined),?,8.4%,3.0,?,8.3%,3.7%,.,.,.
Cc1ccccc1CN1CC[C@H](c2nc3ccc(F)cc3[nH]2)C1,14.1µM*,-18.9%[87.6 µM],-4.5,?,10.8%[87.6 µM],35.5µM*,11.6%[49.3 µM],9.7%[49.3 µM],?
O=C(NC1CCCC1)NC1CCN(c2nccc(Nc3ccccc3F)n2)CC1,.,7.1%[12.5 µM],1.1,?,-9.8%,?,.,.,.
CNC(=O)c1cccc(-c2cnc3[nH]cc(CC(=O)N4CCCC4)c3c2)c1,i,-15.4%[87.6 µM],-13.4,?,-7.4%[87.6 µM],?,.,.,.
CCOc1ccc(-c2cc3c(=O)n(CCNC(=O)c4cccc(C#N)c4)ccn3n2)cc1,0.794µM*,-0.9%,-4.6,2.6%,76.7%,2.3%,26.2%,15.0%,?
COc1ccc(C2Cn3nnc(C(=O)Nc4cc(C)ccc4F)c3CO2)cc1 (centres undefined),i,-8.2%,-17.7,?,0.9%,?,.,.,.
O=C(Nc1ccc(F)cc1)C1CN(S(=O)(=O)c2cccnc2)CC12CCCCC2 (centres undefined),i,-9.0%,12.7,-15.4%,-17.0%,?,.,.,.
Brc1ccc(CN2CCC(c3nc4ncccc4[nH]3)CC2)cc1,i,3.5%,1.0,?,-11.9%,?,.,.,.
COc1ccc(-c2noc(-c3ccc(C)cc3Cl)n2)cc1OC,.,-2.0%,-16.0,.,89.5%,.,20.4%,11.9%,?
CCCCCSc1nnc(-c2ccc(Br)cc2)o1,.,3.8%,27.0,.,11.7%,.,10.8%,8.8%,-6.5%
Brc1ccc(-c2nc(-c3ccccn3)no2)o1,.,.,.,.,.,.,?,?,1.24µM*
COc1ccc(-n2c(=O)c(C(=O)NCCCc3ccccc3)nc3cccnc32)cc1,.,-3.0%,-23.2,-8.6%,5.7%,i,.,.,.
O=C(N[C@H]1CCN2C(=O)c3cc(/C=C/c4ccc(O)cc4)ccc3NC(=O)[C@H]12)c1cnccn1,12.6µM*,-2.4%,-8.3,-5.5%,31.3%,?,19.6%,8.4%,-13.0%
